# POLB inh – blocks human DNA polymerase beta activity; Pol beta primer extension/strand displacement, fluorescence kinetic; Potency, µM (doses to about 114 µM), actives largely listed as inhibitors; 340,000 compounds, 1.3% hits
#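 Homogeneous kinetic assay of primer extension and strand displacement by 10 nM Pol beta, preincubated 15 min at room temperature with compound before 50 nM substrate (final) was added. Read at 0 and 10 min; four-parameter Hill fit.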
# POLH inh – DNA polymerase eta (human) inhibition. Q9Y253. recombinant Pol eta, fluorescent DNA replication assay. Potency, µM (series often up to 114 µM), hits mostly inhibitors. 390,000 compounds, 1.2% hits
#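 Fluorescent replication assay: 50 nM final substrate added after a 15 min room-temperature compound preincubation with 10 nM enzyme. Signal taken at 0 min and again at 10 min.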
# L3MBTL1 block – inhibitors of human L3MBTL1; Q9Y468; 230,000 compounds, 0.66% hits; AlphaScreen L3MBTL1–H3K9me1 peptide binding; Potency, µM (highest dose often 57.1 µM), hits mostly inhibitors; further: nearly all actives have a fitted effect of over 60% in size
#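 L3MBTL1 50 nM + b-AHA-H3(1-15)K9me1 75 nM, 30 min RT; compound added, 30 min RT; streptavidin donor/Ni-chelate acceptor beads 10 ug/mL each final, 30 min RT dark; AlphaScreen read.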
# POLI inh – inhibitors of human DNA polymerase iota; Q9UNA4; Pol iota fluorescent replication assay, 10 min; Potency, µM (series often up to 115 µM), usual class: inhibitors; 390,000 compounds, 1% hits; AID 588590
#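 Pol iota at 10 nM preincubated 15 min with compounds at room temperature; reaction started with fluorescent substrate, 50 nM final. Fluorescence read kinetically at 0 and 10 min; buffer-only wells as negative control.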
# Pol kappa inh – DNA polymerase kappa (human) inhibition | Potency, µM (highest dose often 107 µM), usual class: inhibitors | AID 588579 | purified Pol kappa, fluorescent DNA synthesis assay, 10 min | 400,000 compounds, 0.53% hits
#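 Kinetic fluorescence readout at 0 and 10 min followed reaction start with substrate at 50 nM final. Beforehand, enzyme (10 nM Pol kappa) stood 15 min with compound at room temperature; buffer-only wells were negative controls.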
# A number is an active result; i = inactive; ? = inconclusive; nt = not tested or not shown; ! = not active in a repeat; [ ] = another dose, or the depositor's remark. A selection: hits, their analogues and other compounds. The true share with any hit is near 2.4%. The call rests on the fitted dose curve; in most records, active means well fitted curve in the direction sought with a large enough effect; inconclusive means small, poorly fitted or top-dose-only effect, or another doubt; inactive means no such curve, though single readings can be large; an effect the other way counts as inactive or inconclusive.
SMILES,POLB inh,POLH inh,L3MBTL1 block,POLI inh,Pol kappa inh
O=S(=O)(Nc1ccc(F)cc1F)c1ccc(Br)s1,i,i,nt,i,i
COc1cc(/C=C2\SC(=O)N(Cc3ccc(Cl)cc3)C2=O)cc([N+](=O)[O-])c1O,i,79.4µM,?,?,i
O=C(CCCOc1ccccc1)N1CCN(c2ccc(F)cc2)CC1,100µM,i,nt,i,i
CC1=NNC(=O)C1Oc1ccccc1 (configuration not stated),i,i,i,25µM,i
CC(=O)N1c2nc(C(C)C)nn2C2(CCCCC2)[C@@H]2CCCC[C@@H]21,i,i,nt,i,i
CCc1cccc(NC(=O)Cn2nc(C)c3sc4ccccc4c3c2=O)c1,22µM,i,nt,89µM,i
Cc1cnc(C(=O)OCC(=O)Nc2sc3c(c2C#N)CCC3)cn1,nt,22µM,i,?,i
CC(C)CC(=O)Nc1nnc(SCc2cc(=O)n3ccccc3n2)s1,i,i,nt,i,i
Cc1ccc(NC(=O)CCc2c(C)nc3c(-c4ccccc4)c(C)nn3c2C)c(C)c1,i,i,nt,i,i
CCOC(=O)c1ccc2c(c1)[C@@H]1C=CC[C@@H]1[C@H](c1cccc(OC)c1OC)N2,i,i,nt,?,i
O=C(N/N=C/c1ccc(Cl)cc1Cl)c1ccc(-n2cnnn2)cc1,nt,i,i,i,i
C/C(=N/NC(=O)c1cc2ccccc2cc1O)c1ccco1,63µM,i,nt,45µM,?
Cc1noc(C)c1-c1nccc(NCc2ccccc2)n1,nt,nt,nt,nt,i
O=C1C=CC(=O)N1Cc1ccncc1,nt,?,nt,i,i
O=C1N/C(=N/NC(=O)c2cccc3ccccc23)S/C1=C\c1ccccc1OCc1ccccc1,50.1µM,22.4µM,i,28.2µM,50.1µM
CC(/C=N/n1c(-c2cccnc2)n[nH]c1=S)=C\c1ccco1,i,i,?,?,?
O=C(Cc1cccs1)Nc1ccc(F)cc1F,i,79µM,i,i,i
COc1cc(NC(=O)CSc2ccc(-c3ccco3)nn2)cc(OC)c1,?,i,nt,50µM,i
NS(=O)(=O)c1ccc(NC(=O)C2Cc3ccccc3N2C(=O)c2ccccc2)cc1 (configuration not stated),i,i,nt,i,i
NCCCCCc1cnc[nH]1,nt,nt,nt,nt,i
COc1cc(/C=C/c2cc[n+](C)cc2)ccc1OCC(=O)Nc1ccc(Cl)c(Cl)c1,56µM,89µM,nt,i,i
CCNc1ccccc1CP(=O)(c1ccccc1)c1ccccc1O (configuration not stated),50µM,i,nt,14µM,i
O=c1cc(-c2ccc(O)cc2)oc2cc(O)cc(O)c12,i,?,nt,?,20µM!
CCc1ccc(NC(=O)CC2C(=O)N(c3ccc(Cl)cc3)C(=O)N2C2CCCC2)cc1 (configuration not stated),i,i,nt,89µM,?
CO/N=C(/C(=O)N[C@@H]1C(=O)N2C(C(=O)O)=C(CSC(=O)c3ccco3)CSC12)c1csc(N)n1 (some centres not stated),nt,nt,nt,nt,i[19.4 µM]
SMILES,POLB inh,POLH inh,L3MBTL1 block,POLI inh,Pol kappa inh
Cc1cc(-c2nn3c(-c4ccccc4)nnc3s2)c2ccccc2n1,?,i,i,79.4µM,i
Cc1cccc(NC(=O)CN2C(=O)CC(c3ccccc3)Sc3ccccc32)c1 (configuration not stated),i,i,nt,i,i
Cc1oc(-c2ccc(Cl)cc2)cc1-c1nn2c(-c3ccco3)nnc2s1,20µM,nt,i,nt,nt
CCc1nnc2c(N3CCN(c4cccc(C)c4)C(C)C3)nc3ccccc3n12 (configuration not stated),i,i,nt,i,i
O=c1cc(-c2cccc(O)c2O)oc2ccccc12,nt,nt,nt,nt,13µM
O=C(O)C1C2C=CC(C2)C1C(=O)N1CCc2ccccc21 (configuration not stated),i,i,i[11.4 µM],i,i

# Screens (PubChem)
